Records with an inconclusive call do not appear. Activity calls are given as the source filed them.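 How the source made its calls, unless noted: active means efflux inhibition above 0.42, the validation set average plus 4 SD; inconclusive means no clear call, values can overlap the other calls; inactive means the rest.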
Tests used:
[1] = yeast TOR pathway RPL19A-GFP modulators, primary screen, cell-based, S. cerevisiae, multiplex flow cytometry (AID 1862; in the data active means percent of DMSO control GFP below about 86%;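 further: lower values mimic rapamycin by blocking the RPL19A rise seen in DMSO cells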); details: S. cerevisiae RPL19A-GFP strain, flow cytometry fluorescence, 3 h; at 10 µM; stronger effect = lower value
[2] = modulators of MEP2-GFP levels in yeast, primary screen, S. cerevisiae, multiplex flow cytometry (AID 1867;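 active means GFP response, as percent of the DMSO control, above the screen-wide mean plus 3 SD, about 139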;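 further: median GFP channel fluorescence of barcode-gated MEP2-GFP cells measured by flow cytometry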); details: S. cerevisiae MEP2-GFP strain, 3 h, at 10 µM, stronger effect = higher value, 100% means same as DMSO wells
[3] = modulators of CIT2-GFP expression in yeast, primary screen, S. cerevisiae, GFP fusion, multiplex flow cytometry (AID 1870;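 active means percent response above a set limit, the screen-wide mean plus 3 SD, cut at about 130% in these data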;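 further: barcoded CIT2-GFP strain pooled with four other GFP strains with rapamycin as positive control; median GFP fluorescence per well over plate mean of DMSO wells so 100% = DMSO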); details: 3 h, at 10 µM, stronger effect = higher value
[4] = modulators of LAP4-GFP expression in yeast, primary screen, S. cerevisiae, multiplex flow cytometry (AID 1873;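 active means GFP signal, as percent of the solvent control, above the screen mean plus 3 SD, about 149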); details: 3 h, at 10 µM, stronger effect = higher value
[5] = modulators of AGP1-GFP expression in yeast TOR pathway, primary screen, cell-based, multiplex flow cytometry, S. cerevisiae (AID 1887;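 active means GFP signal above the screen-wide mean plus 3 SD, that is over about 124.5% of the solvent control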;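 further: AGP1-GFP fusion strain of S. cerevisiae within a five-strain barcoded multiplex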); details: 3 h, at 10 µM, stronger effect = higher value
[6] = RPL19A-GFP modulators, yeast TOR pathway, confirmation, cell-based, S. cerevisiae, flow cytometry, cherry picks, mother/daughter gates (AID 2270;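 active means GFP response below 50% of the DMSO control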); details: S. cerevisiae RPL19A-GFP strain, 3 h, at 10 µM, stronger effect = lower value, 100 = same GFP as DMSO wells
[7] = LAP4-GFP expression modulators in yeast, confirmation, cell-based, cherry picks, flow cytometry, mother/daughter gates (AID 2271;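 active means GFP response above 150% of the DMSO control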;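 further: ratio of sample to DMSO plate mean so 100% equals DMSO level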); details: S. cerevisiae LAP4-GFP strain, 3 h, at 10 µM, stronger effect = higher value, 100 means same as DMSO control
[8] = modulators of MEP2-GFP levels in yeast, confirmation, S. cerevisiae, flow cytometry GFP, cherry picks (AID 2272;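 active means GFP response above 150% of the DMSO control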;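 further: ratio of well signal to plate DMSO mean so 100% equals DMSO level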); details: S. cerevisiae MEP2-GFP strain, 3 h, at 10 µM, stronger effect = higher value
[9] = modulators of CIT2-GFP expression in yeast, confirmation, S. cerevisiae, GFP fusion, cherry picks, mother/daughter gates (AID 2274;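 active means GFP response above 150% of the DMSO level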); details: S. cerevisiae CIT2-GFP strain, flow cytometry, 3 h, at 10 µM, stronger effect = higher value
[10] = inhibitors of CD8+ T cell-vesicle binding, pilot screen, LFA-1/ICAM-1 modulator project, MLPCN validation set, flow cytometry (AID 2523;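 active means response below a set limit, under 55% cells CD8-positive and vesicle-bound, and CD8 cells' 90th-percentile brightness under 279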;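 on vesicle binding response: mean PE anti-B7-1 fluorescence of CD8+ cells relative to row control; 100% = QL9-loaded vesicles with DMSO vehicle in the same plate row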); details: 2C mouse CD8+ T cells, at 7 µM, stronger effect = lower value; double positive events: measured here: CD8+/vesicle+ event percentage
[11] = target: Integrin beta-1 (Homo sapiens) + Integrin alpha-4 (Homo sapiens) (UniProt P13612+P05556); experiment: inhibition of HUTS-21 binding to VLA-4, pilot screen, VLA-4 allosteric modulator project, U937 cells, HUTS-21 mAb, flow cytometry, validation set (AID 2674;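 active means inhibition above 50%, about 3 SD of the validation set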;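 further: antibody binding induced by the VLA-4 ligand LDV present at three times its Kd; 0% = LDV ligand with antibody and no compound and 100% = antibody without LDV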); details: HUTS-21 LIBS mAb binding, at 6.7 µM, stronger effect = higher value, binding induced by LDV ligand
[12] = superoxide lowering in aged yeast cells, pilot screen, validation compound set (AID 2706;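 active means superoxide response below 65% of plate, a cut near 3 SD across the whole screen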;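 further: yeast exposed to compound for one week at 30 degrees C before staining; 100% = mean of all compound wells on the same plate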); details: S. cerevisiae aging, superoxide DHE fluorescence; at 10 µM; stronger effect = lower value
[13] = target: Beta-adrenergic receptor kinase 1 (Homo sapiens) (UniProt P25098); experiment: GRK2 binders displacing RNA aptamer, biochemical, validation, human GRK2, bead flow cytometry (AID 488806;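 active means aptamer binding inhibition above 30%, about 3 SD of noise from non-fluorescent compounds; inactive means inhibition at or below 30%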); details: bead-bound GRK2, FAM-aptamer displacement, at 10 µM, stronger effect = higher value
[14] = target: AP-2 complex subunit beta (Homo sapiens) (UniProt P63010); experiment: inhibitors of arrestin peptide binding to AP2, pilot screen, biochemical, validation set, GST-AP2 beads, flow cytometry (AID 504541;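 active means inhibition above 54%, about 3 SD of non-fluorescent compounds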;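 further: AP2 carries R879A mutation and is captured from E. coli lysate; bead-bound FITC arrestin peptide fluorescence measuring arrestin peptide binding to AP2; 0% = DMSO wells and 100% = excess unlabeled arrestin peptide control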); details: FITC arrestin peptide, at 10 µM, stronger effect = higher value, AP2 beta2 appendage fragment, R879A mutant
[15] = yeast V-ATPase proton transport modulators, S. cerevisiae, pHLuorin, HTS validation (AID 504600; in the data active means response above about 15%;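 further: plate controls were DMSO for no effect and reference compound for full effect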); details: S. cerevisiae pHLuorin cytosolic pH, at 10 µM, stronger effect = higher value
[16] = tested on: anti-desmoglein-3 scFv antibody binding to human DSG3; experiment: inhibitors of anti-DSG3 scFv binding to DSG3, pilot screen, biochemical, validation compound set, bead-based, flow cytometry (AID 588368;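 active means binding below the plate cutoff, the plate median minus 3 SD, with a reading above zero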;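 further: signal is the median channel fluorescence of bead-bound GFP antibody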); details: Protein G beads, DSG3-Fc, scFv-GFP binding, at 10 µM, stronger effect = lower value
[17] = inhibitors of fungal efflux pumps CDR1, CDR2, MDR1, pilot screen, validation compound set, multiplex, phenotypic (AID 588506);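 further: Nile Red retained in cells so higher fluorescence means more efflux inhibition; 0 = negative control wells and 1 = enniatin B 25 µM full block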; details: S. cerevisiae pump-expressing triplex, Nile Red efflux flow cytometry; at 10 µM; stronger effect = higher value; the pumps come from Candida albicans
[18] = target: ATP-binding cassette sub-family B member 6 (Homo sapiens) (UniProt Q9NP58); experiment: ABCB6 transporter inhibitors, pilot screen, K562-ABCB6 cells, flow cytometry, validation set (AID 588550;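 active means inhibition above the screen-wide mean plus 3 SD, about 51%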;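 further: 0% = DMSO wells and 100% = benzethonium chloride 70 µM positive control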); details: K562-ABCB6 porphyrin accumulation, 1 h, at 10 µM, stronger effect = higher value
[19] = promoters of myeloid differentiation in arrested cells, primary screen, cell-based, GFP/MAC1 double positive, flow cytometry, validation set (AID 588685;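 active means differentiation response of at least 50%, scaled between solvent and reference control, from cells with both markers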;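 further: compound exposure lasts four days before antibody staining and flow analysis; 0% = DMSO wells and 100% = 5 µM fulvestrant positive control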); details: ER-HoxA9 marrow cells, stronger effect = higher value, normalized: vehicle 0, fulvestrant 100
[20] = target: Beta-2 adrenergic receptor (Homo sapiens) (UniProt P07550); experiment: beta2AR agonists driving receptor internalization, pilot screen, cell-based, FAP fluorogen, flow cytometry, validation set (AID 504459;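 active means percent response above 42, roughly 3 SD of non-fluorescent test compounds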;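 further: agonist-driven loss of surface beta2AR via internalization measured by FAP dye flow cytometry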); details: Am2.2-beta2AR cells, FAP surface receptor flow cytometry; at 10 µM; stronger effect = higher value
[21] = measured here: daughter cell gate
[22] = measured here: mother cell gate
[23] = measured here: daughter cell gate response
[24] = measured here: mother cell gate response

Integrin beta-1 (Homo sapiens) + Integrin alpha-4 (Homo sapiens), sequence (P05556 whole entry, looked up): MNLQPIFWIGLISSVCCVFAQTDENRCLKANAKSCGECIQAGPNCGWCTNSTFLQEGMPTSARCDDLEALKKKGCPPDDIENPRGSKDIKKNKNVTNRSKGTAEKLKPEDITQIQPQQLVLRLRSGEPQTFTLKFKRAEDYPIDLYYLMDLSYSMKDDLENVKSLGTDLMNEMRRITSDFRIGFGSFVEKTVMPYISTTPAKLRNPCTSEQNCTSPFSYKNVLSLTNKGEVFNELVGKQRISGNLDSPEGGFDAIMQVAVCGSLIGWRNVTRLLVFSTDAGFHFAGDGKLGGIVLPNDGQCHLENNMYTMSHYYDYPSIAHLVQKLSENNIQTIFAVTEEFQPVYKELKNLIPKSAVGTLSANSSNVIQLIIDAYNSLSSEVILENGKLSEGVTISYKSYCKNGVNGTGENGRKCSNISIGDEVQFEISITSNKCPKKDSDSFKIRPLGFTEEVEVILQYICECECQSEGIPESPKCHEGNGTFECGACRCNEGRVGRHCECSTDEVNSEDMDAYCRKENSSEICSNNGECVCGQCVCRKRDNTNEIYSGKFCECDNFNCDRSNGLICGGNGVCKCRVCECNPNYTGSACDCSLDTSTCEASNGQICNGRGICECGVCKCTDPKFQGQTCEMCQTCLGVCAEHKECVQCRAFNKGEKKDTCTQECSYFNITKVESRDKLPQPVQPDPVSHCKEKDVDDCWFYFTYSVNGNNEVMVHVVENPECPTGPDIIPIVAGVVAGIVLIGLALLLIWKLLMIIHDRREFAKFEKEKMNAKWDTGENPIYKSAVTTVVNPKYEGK
Integrin beta-1 (Homo sapiens) + Integrin alpha-4 (Homo sapiens), sequence (P13612 whole entry, looked up): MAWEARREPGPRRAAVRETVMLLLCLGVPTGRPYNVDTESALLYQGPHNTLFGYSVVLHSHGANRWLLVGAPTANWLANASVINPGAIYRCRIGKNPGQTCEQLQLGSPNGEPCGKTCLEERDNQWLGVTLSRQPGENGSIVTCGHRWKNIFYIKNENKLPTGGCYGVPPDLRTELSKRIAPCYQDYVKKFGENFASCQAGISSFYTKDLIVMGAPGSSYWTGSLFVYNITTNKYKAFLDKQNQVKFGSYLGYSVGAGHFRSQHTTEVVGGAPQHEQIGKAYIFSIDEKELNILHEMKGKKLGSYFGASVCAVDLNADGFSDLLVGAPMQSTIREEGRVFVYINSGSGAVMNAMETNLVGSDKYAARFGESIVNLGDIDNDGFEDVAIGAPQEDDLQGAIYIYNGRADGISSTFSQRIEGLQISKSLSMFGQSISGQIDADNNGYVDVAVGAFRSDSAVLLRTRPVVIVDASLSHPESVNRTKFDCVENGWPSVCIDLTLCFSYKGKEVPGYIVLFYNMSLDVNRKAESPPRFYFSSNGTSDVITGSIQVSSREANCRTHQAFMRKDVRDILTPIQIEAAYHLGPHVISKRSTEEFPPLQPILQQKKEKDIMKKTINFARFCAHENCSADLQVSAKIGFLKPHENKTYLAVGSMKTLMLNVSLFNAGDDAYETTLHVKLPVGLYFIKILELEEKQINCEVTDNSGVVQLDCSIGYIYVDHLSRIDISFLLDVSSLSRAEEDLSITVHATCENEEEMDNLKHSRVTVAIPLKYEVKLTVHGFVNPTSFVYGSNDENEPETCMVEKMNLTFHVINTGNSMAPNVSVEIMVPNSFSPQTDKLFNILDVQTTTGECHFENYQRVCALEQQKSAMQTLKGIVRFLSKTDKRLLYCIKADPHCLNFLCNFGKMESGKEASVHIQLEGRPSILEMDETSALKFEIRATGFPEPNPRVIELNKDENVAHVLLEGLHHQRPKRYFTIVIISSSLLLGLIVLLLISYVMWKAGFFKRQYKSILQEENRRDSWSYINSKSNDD
Beta-adrenergic receptor kinase 1 (Homo sapiens), sequence (P25098 whole entry, looked up): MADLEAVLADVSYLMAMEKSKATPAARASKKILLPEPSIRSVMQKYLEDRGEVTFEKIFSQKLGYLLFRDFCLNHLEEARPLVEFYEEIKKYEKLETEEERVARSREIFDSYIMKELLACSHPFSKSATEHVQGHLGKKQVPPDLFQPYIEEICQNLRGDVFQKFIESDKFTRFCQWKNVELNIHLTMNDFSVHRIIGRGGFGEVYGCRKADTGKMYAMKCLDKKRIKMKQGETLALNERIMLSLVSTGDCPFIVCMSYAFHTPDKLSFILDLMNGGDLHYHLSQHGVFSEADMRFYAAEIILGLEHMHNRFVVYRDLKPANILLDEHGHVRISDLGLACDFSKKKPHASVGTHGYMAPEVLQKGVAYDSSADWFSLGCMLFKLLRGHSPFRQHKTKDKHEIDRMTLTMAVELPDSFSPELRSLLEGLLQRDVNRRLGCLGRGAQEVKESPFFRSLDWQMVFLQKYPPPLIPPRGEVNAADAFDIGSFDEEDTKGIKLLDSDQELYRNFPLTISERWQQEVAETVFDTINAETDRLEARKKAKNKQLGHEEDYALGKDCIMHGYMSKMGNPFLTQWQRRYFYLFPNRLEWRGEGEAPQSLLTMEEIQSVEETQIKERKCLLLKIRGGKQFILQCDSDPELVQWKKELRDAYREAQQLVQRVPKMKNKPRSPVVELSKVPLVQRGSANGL
AP-2 complex subunit beta (Homo sapiens), sequence (P63010 whole entry, looked up, the tested form may be a part, one chain of several): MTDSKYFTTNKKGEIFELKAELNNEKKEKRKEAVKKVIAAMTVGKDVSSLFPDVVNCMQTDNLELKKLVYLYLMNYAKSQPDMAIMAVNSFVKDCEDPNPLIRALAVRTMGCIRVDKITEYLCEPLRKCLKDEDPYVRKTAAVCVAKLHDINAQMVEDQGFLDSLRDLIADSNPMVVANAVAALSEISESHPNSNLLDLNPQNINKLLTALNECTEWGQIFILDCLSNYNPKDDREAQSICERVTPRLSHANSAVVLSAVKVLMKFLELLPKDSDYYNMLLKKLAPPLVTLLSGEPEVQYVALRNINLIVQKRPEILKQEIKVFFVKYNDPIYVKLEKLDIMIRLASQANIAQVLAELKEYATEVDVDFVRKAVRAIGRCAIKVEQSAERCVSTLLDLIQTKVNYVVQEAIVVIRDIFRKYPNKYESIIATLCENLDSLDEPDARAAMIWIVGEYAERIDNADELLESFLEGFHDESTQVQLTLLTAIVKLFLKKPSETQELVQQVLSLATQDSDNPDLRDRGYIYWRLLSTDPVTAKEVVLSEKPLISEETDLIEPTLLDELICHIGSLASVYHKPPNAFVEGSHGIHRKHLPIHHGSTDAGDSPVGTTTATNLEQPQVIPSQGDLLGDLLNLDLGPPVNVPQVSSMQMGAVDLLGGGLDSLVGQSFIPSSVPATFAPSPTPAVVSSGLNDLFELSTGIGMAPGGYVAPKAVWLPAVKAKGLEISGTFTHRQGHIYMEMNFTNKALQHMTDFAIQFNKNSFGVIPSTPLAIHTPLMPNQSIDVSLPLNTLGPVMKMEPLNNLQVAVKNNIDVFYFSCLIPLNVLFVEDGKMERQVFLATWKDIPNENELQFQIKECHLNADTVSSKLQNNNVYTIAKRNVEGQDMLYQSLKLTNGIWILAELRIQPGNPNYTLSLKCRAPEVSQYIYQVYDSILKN
ATP-binding cassette sub-family B member 6 (Homo sapiens), sequence (Q9NP58 whole entry, looked up): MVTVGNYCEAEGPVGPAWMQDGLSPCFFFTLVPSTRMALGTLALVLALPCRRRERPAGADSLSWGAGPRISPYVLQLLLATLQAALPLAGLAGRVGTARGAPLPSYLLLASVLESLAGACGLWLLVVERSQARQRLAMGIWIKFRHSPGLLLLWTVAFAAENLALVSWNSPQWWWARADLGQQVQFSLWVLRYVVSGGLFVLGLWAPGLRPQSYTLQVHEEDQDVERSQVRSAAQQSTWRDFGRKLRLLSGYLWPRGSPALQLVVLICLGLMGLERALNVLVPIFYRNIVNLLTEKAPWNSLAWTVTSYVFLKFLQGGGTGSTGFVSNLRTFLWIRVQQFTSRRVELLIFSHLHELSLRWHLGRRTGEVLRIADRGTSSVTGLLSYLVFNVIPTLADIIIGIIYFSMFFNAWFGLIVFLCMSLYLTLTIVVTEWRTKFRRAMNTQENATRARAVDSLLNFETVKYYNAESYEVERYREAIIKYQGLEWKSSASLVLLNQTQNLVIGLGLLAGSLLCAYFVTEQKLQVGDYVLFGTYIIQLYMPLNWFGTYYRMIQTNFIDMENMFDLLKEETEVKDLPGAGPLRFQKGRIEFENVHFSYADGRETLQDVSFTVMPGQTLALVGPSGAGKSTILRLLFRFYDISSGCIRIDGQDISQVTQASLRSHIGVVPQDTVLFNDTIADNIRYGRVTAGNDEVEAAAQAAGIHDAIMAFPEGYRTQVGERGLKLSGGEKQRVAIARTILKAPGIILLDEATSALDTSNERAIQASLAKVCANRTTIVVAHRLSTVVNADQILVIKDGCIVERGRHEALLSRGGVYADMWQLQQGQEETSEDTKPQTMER
Beta-2 adrenergic receptor (Homo sapiens), sequence (P07550 whole entry, looked up): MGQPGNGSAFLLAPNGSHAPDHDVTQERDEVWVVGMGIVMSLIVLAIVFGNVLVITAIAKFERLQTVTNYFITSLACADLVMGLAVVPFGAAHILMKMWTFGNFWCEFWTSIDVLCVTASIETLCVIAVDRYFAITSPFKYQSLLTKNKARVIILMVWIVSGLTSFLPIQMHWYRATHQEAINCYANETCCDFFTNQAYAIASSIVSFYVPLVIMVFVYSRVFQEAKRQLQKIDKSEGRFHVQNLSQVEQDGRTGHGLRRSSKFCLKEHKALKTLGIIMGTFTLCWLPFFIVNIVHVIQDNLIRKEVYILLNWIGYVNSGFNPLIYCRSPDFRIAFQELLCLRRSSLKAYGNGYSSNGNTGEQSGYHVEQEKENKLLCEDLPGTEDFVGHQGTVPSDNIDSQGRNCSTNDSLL

CC(=O)[C@@]1(O)CC[C@H]2[C@@H]3CCC4=CC(=O)CC[C@]4(C)[C@H]3[C@@H](O)C[C@@]21C
99.7%: GFP response vs DMSO [6, 22]
inactive: percent of DMSO control GFP [1] 104% | GFP response vs DMSO [2] 95.9% | percent response of DMSO control [3] 94.9% | GFP response vs DMSO [4] 90.3% | GFP response, % of DMSO [5] 96.4% | GFP response vs DMSO [6] 99.3% | GFP response relative to DMSO [7] 97.7% | GFP response vs DMSO [8] 102% | GFP response, % of DMSO [9] 96.4% | vesicle binding response [10] 182% | inhibition [11] 12.8% | superoxide response (% of plate) [12] 89.3% | aptamer binding inhibition [13] 1% | inhibition [14] -12.8% | response [15] 4.15% | binding (% of control) [16] 100% | efflux inhibition (fraction of control) [17] -0.2 | inhibition [18] 10% | differentiation response [19] -3.43%
97.9%: GFP response relative to DMSO [7, 23]
98.3%: GFP response, % of DMSO [9, 21]
96.5%: GFP response relative to DMSO [7, 24]
94.5%: GFP response, % of DMSO [9, 22]
99.3%: GFP response vs DMSO [6, 21]
56.2%: double positive events [10]

Nc1[nH]c(=O)ncc1F
70.4%: GFP response vs DMSO [6, 21]
78.1%: GFP response vs DMSO [6, 22]
61.3%: double positive events [10]
111%: GFP response relative to DMSO [7, 24]
active: percent of DMSO control GFP [1] 84.2%
79.7%: GFP response, % of DMSO [9, 21]
inactive: GFP response vs DMSO [2] 107% | percent response of DMSO control [3] 87.1% | GFP response vs DMSO [4] 113% | GFP response, % of DMSO [5] 80.8% | GFP response vs DMSO [6] 74.7% | GFP response relative to DMSO [7] 107% | GFP response vs DMSO [8] 106% | GFP response, % of DMSO [9] 80.6% | vesicle binding response [10] 142% | inhibition [11] 10% | superoxide response (% of plate) [12] 67.3% | aptamer binding inhibition [13] 0% | inhibition [14] 27% | response [15] -5.4% | binding (% of control) [16] 108% | efflux inhibition (fraction of control) [17] 0.33 | inhibition [18] 1% | differentiation response [19] 7.87%
81.6%: GFP response, % of DMSO [9, 22]
95%: GFP response relative to DMSO [7, 23]

COc1cc(/C=C/C(=O)CC(=O)/C=C/c2ccc(O)c(OC)c2)ccc1O
61.2%: double positive events [10]
inactive: percent of DMSO control GFP [1] 117% | GFP response vs DMSO [2] 114% | GFP response vs DMSO [4] 114% | GFP response, % of DMSO [5] 95.1% | GFP response vs DMSO [6] 105% | GFP response relative to DMSO [7] 93.8% | GFP response vs DMSO [8] 111% | GFP response, % of DMSO [9] 111% | vesicle binding response [10] 39.9% | aptamer binding inhibition [13] 6% | response [20] -195% | inhibition [14] 14.9% | response [15] -4.77% | binding (% of control) [16] 129% | efflux inhibition (fraction of control) [17] 0.24 | inhibition [18] -398% | differentiation response [19] 18.8%
active: percent response of DMSO control [3] 135%

CC(=O)Nc1ccc(S(=O)(=O)c2ccc(N)cc2)cc1
62.6%: double positive events [10]
inactive: percent of DMSO control GFP [1] 97.9% | GFP response vs DMSO [2] 126% | GFP response vs DMSO [4] 77.6% | GFP response, % of DMSO [5] 85.4% | GFP response vs DMSO [6] 103% | GFP response relative to DMSO [7] 105% | GFP response vs DMSO [8] 102% | GFP response, % of DMSO [9] 102% | vesicle binding response [10] 203% | inhibition [11] 17.1% | superoxide response (% of plate) [12] 110% | aptamer binding inhibition [13] 0% | response [20] -3.74% | inhibition [14] -5.82% | response [15] -1.44% | binding (% of control) [16] 101% | efflux inhibition (fraction of control) [17] 0.05 | inhibition [18] 8% | differentiation response [19] 9.01%
101%: GFP response vs DMSO [6, 21] | GFP response, % of DMSO [9, 21]
104%: GFP response vs DMSO [6, 22]
active: percent response of DMSO control [3] 136%
103%: GFP response relative to DMSO [7, 23]
102%: GFP response, % of DMSO [9, 22]
106%: GFP response relative to DMSO [7, 24]
